From PubChem BioAssay
Values joined by “and” are separate entries in the source; they are usually repeats but may differ in a detail not shown here. Equal entries are not always repeated. Inconclusive results are not listed. For part of these data: Potency and affinity values are given separately. Active and inactive are the calls of the source.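 The calls were made as follows, unless noted: active = compounds killing one labelled cell type while sparing the other, by normalised counts and ratio limits, not self-fluorescent; inactive = the rest.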

Legend:
[1] = EMT-state selective cytotoxicity in co-culture – imaging, PC-3E GFP, TEM4-18 mCherry, primary screen (AID 1345086); settings: PC-3E GFP / TEM4-18 mCherry co-culture, imaging cell counts, at 1 µM; for red/green cell ratio (normalised): actives lie on both sides, counts scaled to control wells, 1 = unselective;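 as to all read-outs here: cells exposed to compound for 72 h before imaging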;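 as to red/green cell ratio (normalised): normalised mesenchymal count divided by normalised epithelial count so high means epithelial killing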
[2] = compounds altering viability of human ES cells (AID 493140; call rule not given here;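 also: cells exposed to compounds for four days before counting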); settings: human embryonic stem cell survival screen; stronger effect = higher value
[3] = P. berghei load reduction in hepatocytes – cell-based, HepG2, luciferase luminescence, HepG2 viability, primary screen (AID 624349; in the data active = parasite load remaining mostly below about 12%, no sharp cut-off; inactive = mostly above about 10%;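 also: 100% = mean of DMSO negative control wells on the same plate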); settings: P. berghei liver stage in HepG2, luciferase luminescence, concentration not given here; parasite load remaining: stronger effect = lower value; viability: measured here: HepG2 viability without parasites
[4] = tested on: Aerobactin synthetase IucA (Klebsiella pneumoniae); assay: inhibition of K. pneumoniae IucA enzyme – biochemical, Tocris library, absorbance (AID 1345561; call rule not given here;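 also: 100% = enzyme without compound and 0% = no enzyme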); settings: purified IucA enzyme assay, absorbance (OD) read-out; stronger effect = lower value;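 tested at 8 µM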
[5] = viability loss in pontine glioma line – cell-based, SU-DIPG-XVII, MIPE5.0, CellTiter-Glo, qHTS, dose response (AID 1347060; cut-off not given, nearly all actives have AC50 up to about 26 µM); settings: CellTiter-Glo ATP luminescence
[6] = viability loss in pontine glioma line – cell-based, SU-DIPG-XIII, MIPE4.0, CellTiter-Glo, qHTS, dose response (AID 1347061; cut-off not given, nearly all actives have AC50 up to about 37 µM;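 also: cells exposed to compound for 48 hours before readout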); settings: CellTiter-Glo ATP luminescence
[7] = viability loss in pontine glioma line – cell-based, SU-DIPG-XXV, MIPE5.0, CellTiter-Glo, qHTS, dose response (AID 1347065; cut-off not given, nearly all actives have AC50 up to about 26 µM;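 also: cells exposed to compound for 48 hours before ATP readout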); settings: CellTiter-Glo ATP luminescence
[8] = growth inhibition of DIPG cells – cell-based, MIPE4.0 library, CellTiter-Glo luminescence, qHTS (AID 1347066; cut-off not given, nearly all actives have AC50 up to about 30 µM;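 also: cells exposed to compound for 48 hours before readout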); settings: SU-DIPG-VI viability, CellTiter-Glo ATP luminescence
[9] = JHH-DIPG-1 glioma cell viability, MIPE5.0 library, CellTiter-Glo luminescence, qHTS (AID 1347067; cut-off not given, nearly all actives have AC50 up to about 26 µM;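 also: cells exposed to compound for 48 hours before readout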); settings: JHH-DIPG-1 glioma viability, CellTiter-Glo ATP luminescence
[10] = growth inhibition of DIPG cells – cell-based, MIPE5.0 library, qHTS (AID 1347068; cut-off not given, nearly all actives have IC50 up to about 30 µM); settings: SU-DIPG-XXV viability
[11] = viability loss with induced miR-34 in A549 – imaging, A549 dox-inducible miR-34, nuclei and caspase counts, primary screen (AID 1347080;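 active = compounds whose cell count with miR-34 switched on is under 0.7 times the count with it off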); settings: A549 miR-34 inducible, Hoechst nuclei count, 48 h
[12] = MELAS cybrid and Rieske KO viability enhancers – cell-based, MELAS cybrids, Rieske KO mouse fibroblasts, CellTiter-Glo, primary screen (AID 1508586;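 active = mean z-score across replicates of 1.96 or higher in either the MELAS or the Rieske mutant cell line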;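 also: z relative to plate mean and SD of compound and empty wells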); settings: low glucose
[13] = galactose survival enhancers in mitochondrial complex I cybrids – cell-based, galactose medium, ATP luminescence, primary screen (AID 1645843;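 active = z-score of at least 1.8 in each of two replicates, scored against plate mean and spread of sample wells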;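 also: positive z means more ATP and so rescue of galactose-driven cybrid death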); settings: complex I mutant cybrid cells, 72 h, stronger effect = higher value
[14] = yeast 75Q aggregation reduction – 75Q-TubU reporter (AID 1593); settings: Yeast 75Q polyglutamine aggregation reporter
[15] = restoration of touch response, mutant HTT neurons – whole organism, C. elegans mechanosensory neurons, N-terminal huntingtin (AID 1599); settings: C. elegans polyQ-huntingtin mechanosensory neurons, stronger effect = higher value
[16] = blockers of cytochrome c efflux from mitochondria – biochemical, purified mitochondria (AID 1603); settings: stronger effect = lower value;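 also: mouse liver mitochondria challenged with calcium chloride; signal normalized to the plate average as 100%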
[17] = polyglutamine aggregate formation blockers (AID 1604); settings: polyglutamine-induced protein aggregation inhibition assay; stronger effect = higher value; tested at 2.5 µM
[18] = glutamate transport activators, MN-1 cells, MN-1 cell line (AID 1612); settings: MN-1 motor neuron cells, stronger effect = higher value;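 also: tested at 1 µM final; 0% = mean of DMSO vehicle wells on each plate; positive means more glutamate uptake than control and negative means less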
[19] = 75Q-TubH aggregate inhibition, S. cerevisiae, yeast (AID 1616); settings: S. cerevisiae 75Q-TubH polyglutamine aggregation suppression; stronger effect = higher value
[20] = compounds altering circadian rhythm period length – cell-based, LOPAC library, luminescence reporter (AID 2774; call rule not given here;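 also: values are relative to mean of DMSO wells on each plate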); settings: circadian reporter cells, at 7 µM, actives lie on both sides
[21] = compounds altering Cy5-DNA-NS3h complex signal – biochemical, LOPAC1280, artefact control for HCV NS3 helicase inhibitor project (AID 687037; call rule not given here); settings: Cy5-DNA-NS3h complex fluorescence interference counterscreen
[22] = chitosan synthesis blockers in C. neoformans – flow cytometry, Cibacron Brilliant Red staining (AID 1347148; call rule not given here;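 also: compound exposure lasted three days at 37 degrees C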); settings: Cryptococcus neoformans chitosan, stronger effect = lower value; at 10 µM unless noted
[23] = blockers of polyQ-driven CASP3 activation – cell-based (AID 1583); settings: polyglutamine-induced caspase-3 activation, cell assay; stronger effect = higher value;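 tested at 10 µM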
[24] = measured here: epithelial PC-3E GFP cell survival
[25] = measured here: mesenchymal TEM4-18 mCherry cell survival
[26] = stronger effect = lower value, cell number ratio, induced over uninduced
[27] = measured here: relative caspase fold change +Dox/-Dox
[28] = measured here: total cells with miR-34 induction, stronger effect = lower value
[29] = measured here: total cells without miR-34 induction

SMILES: O=C[C@H](O)[C@@H](O)[C@H](O)CO
- red/green cell ratio (normalised) [1]: 0.99 (inactive)
- normalised cell number [1, 24]: 0.97
- normalised cell number [1, 25]: 0.97

SMILES: CC(CCOc1ccc(C(=O)O)cc1)C(=O)O (centres undefined)
- red/green cell ratio (normalised) [1]: 1.1 (inactive)
- normalised cell number [1, 24]: 1.03
- normalised cell number [1, 25]: 1.14

SMILES: COC(=O)c1cc(Br)ccc1Cl
- red/green cell ratio (normalised) [1]: 1.04 (inactive)
- normalised cell number [1, 24]: 1.12
- normalised cell number [1, 25]: 1.17

SMILES: COC1C(O)C(O)C(O)[C@@H](O)C1O (some centres undefined)
- red/green cell ratio (normalised) [1]: 1.11 (inactive)
- normalised cell number [1, 24]: 0.95
- normalised cell number [1, 25]: 1.05

SMILES: CC(=O)O[C@H]1CC2CCC3C(CC[C@@]4(C)C3C[C@H]([N+]3(C)CCCCC3)[C@@H]4OC(C)=O)[C@@]2(C)C[C@@H]1[N+]1(C)CCCCC1 (some centres undefined)
- red/green cell ratio (normalised) [1]: 0.99 (inactive)
- normalised cell number [1, 24]: 0.95
- normalised cell number [1, 25]: 0.94

SMILES: CC1CCC2OC2C/C=C/C(=O)c2c(O)cc(O)cc2CC(=O)O1 (centres undefined)
- red/green cell ratio (normalised) [1]: 0.83 (inactive)
- normalised cell number [1, 24]: 0.88
- normalised cell number [1, 25]: 0.73

SMILES: O=c1c(O)c(-c2ccc(O)cc2)oc2cc(O)cc(O)c12
- survival [2]: 7.5 (inactive)
- parasite load remaining [3]: 80.6% (inactive)
- viability [3]: 69.5%
- red/green cell ratio (normalised) [1]: 1 (inactive)
- normalised cell number [1, 24]: 1.03
- normalised cell number [1, 25]: 1.03
- remaining activity [4]: 107% (inactive)
- outcome [5]: inactive
- outcome [6]: inactive
- outcome [7]: inactive
- outcome [8]: inactive
- outcome [9]: inactive
- outcome [10]: inactive
- fold change [11, 26]: 0.974 (inactive) and 0.869 (inactive) and 0.836 (inactive)
- fold change [11, 27]: 0.804 and 0.921 and 1.47
- cell count [11, 28]: 9050 and 8750 and 6630
- cell count [11, 29]: 9290 and 10100 and 7930
- z-score ([12]; MELAS cybrid survival, CellTiter-Glo 48 h, stronger effect = higher value): -0.357 (inactive)
- z-score ([12]; Rieske KO mouse fibroblast survival, CellTiter-Glo 72 h): 0.291
- z-score [13]: -0.765 (inactive)

SMILES: C=C1C(=O)OC(C(=O)OC)C1CCCCCCCC(C)O (centres undefined)
- red/green cell ratio (normalised) [1]: 1.07 (inactive)
- normalised cell number [1, 24]: 1.11
- normalised cell number [1, 25]: 1.18

SMILES: C/C=C/CC(C)C(O)C1C(=O)NC(CC)C(=O)N(C)CC(=O)N(C)C(CC(C)C)C(=O)NC(C(C)C)C(=O)N(C)C(CC(C)C)C(=O)NC(C)C(=O)NC(C)C(=O)N(C)C(CC(C)C)C(=O)N(C)C(CC(C)C)C(=O)N(C)C(C(C)C)C(=O)N1C (centres undefined)
- score [14]: 1.51
- rescue above control [15]: 1.62
- cytochrome c release ratio [16]: 0.93
- inhibition of aggregation [17]: 77.8%
- glutamate uptake change [18]: -28.6%
- aggregation suppression score [19]: 1.73
- period change [20]: -0.005 h (inactive)
- fluorescence ratio (interference) [21]: 0.9 (inactive)
- red/green cell ratio (normalised) [1]: 0.77 (inactive)
- normalised cell number [1, 24]: 0.27
- normalised cell number [1, 25]: 0.21
- remaining activity [4]: 111% (inactive)
- fold change [11, 26]: 1.04 (inactive) and 1.06 (inactive) and 0.898 (inactive)
- fold change [11, 27]: 1.1 and 0.674 and 2.07
- fold fluorescence [22]: 18.1 [at 41.6 µM] (inactive)

SMILES: C[C@@H]1CC[C@@]2(OC1)O[C@H]1CC3C4CC[C@H]5C[C@@H](O)CC[C@]5(C)C4CC[C@]3(C)[C@H]1[C@@H]2C (some centres undefined)
- red/green cell ratio (normalised) [1]: 0.88 (inactive)
- normalised cell number [1, 24]: 1.17
- normalised cell number [1, 25]: 1.03

SMILES: CCCCC/C=C/C1=C(CO)[C@H](O)[C@H]2O[C@H]2[C@@H]1O
- red/green cell ratio (normalised) [1]: 1 (inactive)
- normalised cell number [1, 24]: 1.08
- normalised cell number [1, 25]: 1.08

SMILES: OCc1cc(Br)ccc1Cl
- red/green cell ratio (normalised) [1]: 1.07 (inactive)
- normalised cell number [1, 24]: 1.07
- normalised cell number [1, 25]: 1.14

SMILES: COc1cc(-c2coc3cc(O)c(OC)c(O)c3c2=O)cc(O)c1OC
- red/green cell ratio (normalised) [1]: 0.95 (inactive)
- normalised cell number [1, 24]: 1.03
- normalised cell number [1, 25]: 0.98

SMILES: CC(=O)OC1CCC2(C)C(=CC=C3C2CCC2(C)C3CCC2C(C)/C=C/C(C)C(C)C)C1(C)C (centres undefined)
- red/green cell ratio (normalised) [1]: 1.04 (inactive)
- normalised cell number [1, 24]: 0.92
- normalised cell number [1, 25]: 0.96

SMILES: CC1CC(O)C2C=CC(CC(=O)O1)O2 (centres undefined)
- red/green cell ratio (normalised) [1]: 0.76 (inactive)
- normalised cell number [1, 24]: 0.7
- normalised cell number [1, 25]: 0.53

SMILES: CO[C@H]1OC2COC(c3ccccc3)OC2[C@H](OCc2ccccc2)[C@@H]1OCc1ccccc1 (some centres undefined)
- red/green cell ratio (normalised) [1]: 1 (inactive)
- normalised cell number [1, 24]: 1.15
- normalised cell number [1, 25]: 1.15

SMILES: COC(=O)NC1[C@@H](O)C(O)C(CO)O[C@H]1Sc1ccccc1 (some centres undefined)
- red/green cell ratio (normalised) [1]: 0.91 (inactive)
- normalised cell number [1, 24]: 1.06
- normalised cell number [1, 25]: 0.96

SMILES: CC(C)C[C@@H](NC(=O)OCC1c2ccccc2-c2ccccc21)C(=O)O
- inhibition [23]: -9.47%
- score [14]: -0.27
- rescue above control [15]: 2.38
- cytochrome c release ratio [16]: 0.77
- inhibition of aggregation [17]: -14.3%
- glutamate uptake change [18]: 4.64%
- aggregation suppression score [19]: 0.0751
- red/green cell ratio (normalised) [1]: 0.8 (inactive)
- normalised cell number [1, 24]: 1.21
- normalised cell number [1, 25]: 0.97
- remaining activity [4]: 97.5% (inactive)
- fold change [11, 26]: 0.883 (inactive)
- fold change [11, 27]: 0.962
- cell count [11, 28]: 8270
- cell count [11, 29]: 9370
- z-score [13]: -0.5 (inactive)

SMILES: CO[C@H]1C[C@H](O[C@H]2[C@H](C)[C@@H](O[C@@H]3O[C@H](C)C[C@H](N(C)C)[C@H]3O)[C@@H](C)C[C@]3(CO3)C(=O)[C@H](C)[C@@H](O)[C@@H](C)[C@@H](C)OC(=O)[C@@H]2C)O[C@@H](C)[C@@H]1O
- red/green cell ratio (normalised) [1]: 0.92 (inactive)
- normalised cell number [1, 24]: 1.06
- normalised cell number [1, 25]: 0.97
